Experimental data published in PubChem BioAssay (NCATS).
Inconclusive results are not listed. The source made the active and inactive calls. Calls come from the whole dose curve; as a rule, active = well fitted curve in the direction sought with a large enough effect; inconclusive = small, poorly fitted or top-dose-only effect, or another doubt; inactive = no such curve, though single readings can be large; an effect the other way counts as inactive or inconclusive.

Experiments:
[1] = U-118MG Cancer Cell Toxicity qHTS against the NCATS CANVASS Library (AID 1347351); note: potency is the fitted concentration of half-maximal effect; for activity change, negative = cytotoxicity: series mostly up to about 38 µM; % is set by controls: 0 for no effect and ±100 for the full control effect
Method in brief: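 Quantitative HTS format: an 11-concentration series was applied to 1000 cells/well following a 4-hour attachment. Cultures ran 72 hours before ATP luminescence detection by CellTiter-Glo.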

[2] = A2780 Cisplatin Sensitive Ovarian Cancer Cell Toxicity qHTS against the NCATS CANVASS Library (AID 1347353); note: nearly all actives have a fitted effect of over 60% in size; note: potency is the fitted concentration of half-maximal effect; for activity change, negative = cytotoxicity: series mostly up to about 46 µM; % is set by controls: 0 for no effect and ±100 for the full control effect
Method in brief: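 750 cells/well, 4 h settle; 11-pt cpd titration; 72 h, 37 °C, 5% CO2; ATPLite 10 min RT; luminescence read.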

[3] = UWB1.289-WTBRCA1 Cancer Cell Toxicity qHTS against the NCATS CANVASS Library (AID 1347354); note: potency is the fitted concentration of half-maximal effect
Method in brief: (§1)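 1000 cells/well, 4 h pre-incubation 37 °C/5% CO2; 11-pnt titration; 72 h; CellTiter-Glo 15 min RT, luminescence.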

[4] = HPAF-II 12hr Apoptosis Induction qHTS against the NCATS CANVASS Library (AID 1347358); note: 0% is about no effect
Method in brief: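 Caspase-Glo 3/7 luminescence (DEVD substrate) reports caspase activity in HPAF-II cells after 12 h compound treatment at 37 degrees C. Compounds were tested in an 11-point series. Doxorubicin served as control.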

[5] = system: NAD(P)H diaphorase (Clostridium kluyveri); assay: Diaphorse counterscreen qHTS: Assay Interference Panel against the NCATS CANVASS Library (AID 1347362); note: potency is the fitted concentration of half-maximal effect; for activity change, negative = inhibition: 0% is about no effect
Method in brief: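 Counterscreen for coupling-enzyme interference: resorufin fluorescence from resazurin/NADH turnover, read after 5 min at room temperature. Compounds were tested over an 11-point series after 15 min dark preincubation with diaphorase in PBS-Tween.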

[6] = KB-8-5-11 Cancer Cell Toxicity qHTS against the NCATS CANVASS Library (AID 1347364); note: nearly all actives have a fitted effect of over 75% in size; note: potency is the fitted concentration of half-maximal effect
Method in brief: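 CellTiter-Glo luminescence after 72 h exposure; 500 KB-8-5-11 cells/well, DMEM/10% FBS, 37C, 5% CO2; compounds in 11-pt qHTS. Follow-up confirmation included medium with 1uM tariquidar.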

[7] = SDT Cancer Cell Toxicity qHTS against the NCATS CANVASS Library (AID 1347365); note: nearly all actives have a fitted effect of over 60% in size; note: potency is the fitted concentration of half-maximal effect
Method in brief: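 Luminescent ATP read-out (CellTiterGlo) after 72 hr compound exposure of dog glioma SDT cells, 500 per well. Eleven-point titrations; bortezomib titration run alongside as control.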

[8] = G06 Cancer Cell Toxicity qHTS against the NCATS CANVASS Library (AID 1347368); note: nearly all actives have a fitted effect of over 60% in size; note: potency is the fitted concentration of half-maximal effect
Method in brief: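 ATP luminescence (CellTiterGlo) readout of cytotoxicity. Canine G06 glioma cells, 500/well, 72 hr incubation at 37C with compounds; bortezomib titration served as control.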

[9] = biological target: Nuclear receptor subfamily 1 group I member 3 (Homo sapiens) (UniProt Q14994); assay: qHTS for Constitutive Androstane Receptor (CAR) Antagonist screened against the NCATS CANVASS Library (AID 1347372); note: potency is the fitted concentration of half-maximal effect;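 for activity change, negative = inhibition: cells stimulated with 50 nM CITCO agonist so inhibition reflects antagonism; series mostly up to about 46 µM; % is set by controls: 0 for no effect and ±100 for the full control effect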
Method in brief: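 Antagonist mode: compound added alongside 50 nM CITCO to HepG2-hCAR-CYP2B6 reporter cells, 24hr at 37C. Viability by CellTiter-Fluor fluorescence, then CAR-driven luciferase by ONE-Glo luminescence.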

[10] = qHTS for Hypoxia signaling pathway (HIF-1) antagonists against the NCATS CANVASS Library (AID 1347374); note: nearly all actives have a fitted effect of over 60% in size; note: potency is the fitted concentration of half-maximal effect;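 for activity change, negative = inhibition: HRE-bla ME-180 cells stimulated with cobalt chloride to stabilize HIF-1alpha; series mostly up to about 38 µM; % is set by controls: 0 for no effect and ±100 for the full control effect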
Method in brief: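 Beta-lactamase reporter under HRE control in ME-180 cells; CoCl2 stimulus (60 uM solution as added), compounds 11-pt qHTS, 17 h 37C. CCF4 dye 2 h RT, 460/530 nm emission. CellTiter-Glo viability in same wells.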

[11] = qHTS for Hypoxia signaling pathway (HIF-1) agonists against the NCATS CANVASS Library (AID 1347375); note: potency is the fitted concentration of half-maximal effect; for activation: 0% is about no effect
Method in brief: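 Read-out: beta-lactamase FRET (CCF4-AM, ex 405, em 460 and 530 nm) after 2 h at room temperature. ME-180 cells stably carrying HRE-bla were treated 17 h at 37C with compounds in an 11-point concentration series.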

[12] = DH5-alpha competent E. coli microbial cell viability qHTS against the NCATS CANVASS Library (AID 1347377); settings: outcome: dose series up to 46.1 µM unless noted
Method in brief: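 Luminescent ATP read-out (BacTiter-Glo, 20 min RT) after overnight 37C culture of DH5-alpha E. coli with compounds; daunomycin control at 0.2 nM–9.2 uM final.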

[13] = qHTS for H2AX Agonists against the NCATS CANVASS Library (AID 1347378); note: potency is the fitted concentration of half-maximal effect; for activation: 0% is about no effect
Method in brief: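 Phospho-H2AX (S139) in CHO-K1 lysates measured by HTRF, reported as 665/615 nm emission ratio after 24 hr antibody incubation at room temperature. Cells were first treated with a compound series for 3 hr at 37C (0.76% DMSO final).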

[14] = Cytotoxicity qHTS for assessment of Hepg2 cells membrane integrity screened against the NCATS CANVASS Library (AID 1347387)
Method in brief: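 LDH release read by fluorescence (560 nm ex/590 nm em) after CytoTox-ONE addition and 10 min RT; signal tracks lysed cells. HepG2, 2000 cells/well, plated overnight; compound 5 hr, 37C, 5% CO2, final 0.59 nM - 46 uM, 11 points.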

[15] = qHTS for Activators of p53 Stress Response Pathway screened against the NCATS CANVASS Library (AID 1347388); note: 0% is about no effect
Method in brief: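 Beta-lactamase reporter driven by p53 response elements in HCT-116 cells, read as the 460 nm/530 nm emission ratio after CCF4 loading, following 16 h of exposure to an 11-point series. Cell viability was measured in the same wells by CellTiter-Glo luminescence.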

[16] = Secretion counterscreen for inhibitors of the SERCaMP assay screened against the NCATS CANVASS Library (AID 1347390);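 note: light from luciferase secreted into medium read as a measure of general secretion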; note: potency is the fitted concentration of half-maximal effect
Method in brief: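 Counterscreen for secretory-pathway interference: after 4 h attachment, SH-SY5Y-GLuc cells were exposed 20 hours to compounds (final 0.001 - 77 uM), then coelenterazine added and GLuc luminescence recorded; Brefeldin A served as control.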

[17] = Viability qHTS for inhibitors of the SERCaMP assay screened against the NCATS CANVASS Library (AID 1347400); note: nearly all actives have a fitted effect of over 70% in size; note: potency is the fitted concentration of half-maximal effect
Method in brief: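 CellTiter-Glo luminescence readout after 48 h compound exposure (11-pnt qHTS series) of SH-SY5Y-GLuc SERCaMP MJH297 cells seeded at 1000 cells/well; bortezomib positive control.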

[18] = HEK-293 Cancer Cell Toxicity qHTS against the NCATS CANVASS Library (AID 1347355); note: nearly all actives have a fitted effect of over 65% in size; note: potency is the fitted concentration of half-maximal effect
Method in brief: as §1

[19] = qHTS assay for small molecule disruptors of mitochondrial membrane potential screened against the NCATS CANVASS Library (AID 1347389); note: nearly all actives have a fitted effect of over 60% in size; note: potency is the fitted concentration of half-maximal effect
Method in brief: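 Red/green fluorescence ratio read-out: J-aggregates ex 540/em 590 nm, monomers ex 490/em 535 nm. HepG2, 1 hr compound treatment, then 30 min Mito-MPS dye at 37C. 11-pt qHTS concentration series.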

[20] = qHTS for inhibitors of ER calcium dysfunction: SERCaMP assay screened against the NCATS CANVASS Library (AID 1347393); note: nearly all actives have a fitted effect of over 40% in size; note: potency is the fitted concentration of half-maximal effect;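 for activity change, negative = inhibition: series mostly up to about 77 µM; % is set by controls: 0 for no effect and ±100 for the full control effect; lower secreted reporter signal means inhibitor of ER calcium depletion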
Method in brief: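 Thapsigargin-induced ER calcium depletion drives GLuc-SERCaMP secretion from SH-SY5Y cells; compounds given 16 h beforehand were scored by lowered coelenterazine luminescence after 4 h challenge.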

Chain of Nuclear receptor subfamily 1 group I member 3 (Homo sapiens) (Q14994 whole entry, looked up): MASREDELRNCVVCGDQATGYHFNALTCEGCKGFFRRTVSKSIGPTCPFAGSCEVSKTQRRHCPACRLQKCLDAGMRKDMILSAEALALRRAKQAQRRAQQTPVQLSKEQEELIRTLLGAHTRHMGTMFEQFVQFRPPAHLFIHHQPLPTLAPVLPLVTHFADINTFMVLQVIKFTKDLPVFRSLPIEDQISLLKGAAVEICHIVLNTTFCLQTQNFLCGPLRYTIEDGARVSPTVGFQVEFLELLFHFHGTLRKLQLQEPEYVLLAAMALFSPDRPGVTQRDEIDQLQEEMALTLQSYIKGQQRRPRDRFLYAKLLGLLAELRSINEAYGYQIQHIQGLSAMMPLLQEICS

COc1ccc(CCCc2cc(O)c(OC)c(O)c2)c(O)c1O
active: Potency [5] 21.6 µM | Potency [7] 0.166 µM | Potency [8] 0.0148 µM
inactive: Potency [1] | Potency [2] | Potency [3] | Potency [4] | Potency [6] | Potency [9] | Potency [10] | Potency [11] | outcome [12] | Potency [13] | outcome [14] | Potency [15] | Potency [16] | Potency [17]

C1=C2CCCN[C@@H]2[C@@H]2CCN3CCCC[C@@H]3[C@H](C1)C2
inactive: Potency [1] | Potency [2] | Potency [3] | Potency [18] | Potency [4] | Potency [5] | Potency [6] | Potency [7] | Potency [8] | Potency [9] | Potency [10] | Potency [11] | outcome [12] | Potency [13] | outcome [14] | Potency [15] | Potency [19] | Potency [16] | Potency [20] | Potency [17]

CCC[C@@H](C)/C=C(\C)[C@H](O)[C@H](C)/C=C/CC[C@@H](O)[C@H](C)[C@H](O)[C@H](C)[C@H](O)[C@H](C)[C@H]1O[C@H]([C@H](C)C(=O)O)CC[C@@H]1C
active: Potency [1] 16.8 µM | Potency [3] 13.3 µM | Potency [18] 14.8 µM | Potency [6] 11.8 µM | Potency [7] 9.35 µM | Potency [10] 2.98 µM | Potency [19] 20.9 µM | Potency [16] 38.4 µM | Potency [17] 27 µM
inactive: Potency [4] | Potency [5] | Potency [13] | Potency [20]

COc1ccc2oc3c(OC)c(OC)c(OC)c(OC)c3c(=O)c2c1
inactive: activity change, negative = cytotoxicity [1] 3.45% [at 7.64 µM] | outcome [2] inactive [at 9.19 µM] | activity change, negative = cytotoxicity [3] 9.39% [at 7.64 µM] | activity change, negative = cytotoxicity [18] -6.97% [at 9.19 µM] | caspase activation [4] 5.91% [at 9.19 µM] | activity change, negative = inhibition [5] -18.3% [at 11.5 µM] | activity change, negative = cytotoxicity [7] -18.8% [at 9.19 µM] | activity change, negative = cytotoxic [8] -19.7% [at 9.19 µM] | activity change, negative = inhibition [9] 22.2% [at 9.19 µM] | activity change, negative = inhibition [10] 0.76% [at 7.64 µM] | activation [11] 1.59% [at 7.64 µM] | outcome [12] inactive [at 9.19 µM] | activation [13] -1.65% [at 15.3 µM] | cytotoxicity (LDH release) [14] -0.617 [at 9.19 µM] | activation [15] -1.1% [at 9.19 µM] | activity change, negative = inhibition [16] -3.74% [at 15.3 µM] | activity change, negative = inhibition [20] -15.7% [at 15.3 µM] | activity change, negative = cytotoxicity [17] -11.8% [at 18.4 µM]

C=CC(=C)CC[C@]1(C)[C@H]2C[C@H](OC(=O)C(C)CC)C=C3[C@H](OC(C)=O)O[C@H](OC(C)=O)[C@@]32[C@H](OC)C[C@@H]1C (some centres undefined)
inactive: Potency [20]
active: Potency [1] 3.43 µM | Potency [2] 1.52 µM | Potency [3] 5.45 µM | Potency [18] 4.29 µM | Potency [6] 7.62 µM | Potency [7] 8.55 µM | Potency [8] 6.05 µM | Potency [9] 12.1 µM | Potency [10] 4.86 µM | Potency [11] 19.3 µM | Potency [13] 19.9 µM | Potency [19] 15.2 µM | Potency [16] 3.96 µM | Potency [17] 2.21 µM

C=C1C(=O)C[C@H]2C[C@@H]1[C@]2(C)CCC=C(C)C
inactive: Potency [1] | Potency [3] | Potency [4] | Potency [5] | Potency [6] | Potency [9] | Potency [10] | Potency [11] | outcome [12] | Potency [13] | outcome [14] | Potency [15] | Potency [19] | Potency [16] | Potency [17]
active: Potency [20] 19.3 µM
